Data as given in ChEMBL document CHEMBL4808148, “HDAC6 screening dataset using tau-based substrate in an enzymatic assay yields selective inhibitors and activators” (2021).
The campaign covered roughly 5,600 compounds. About 390 (7%) showed an effect of 50% or more. This excerpt belongs to a sample that is enriched for strong results.

Each compound was assayed against T1, Protein deacetylase HDAC6 (Homo sapiens) (UniProt Q9UBN7). Settings: at 10 µM.
T1 sequence (whole entry): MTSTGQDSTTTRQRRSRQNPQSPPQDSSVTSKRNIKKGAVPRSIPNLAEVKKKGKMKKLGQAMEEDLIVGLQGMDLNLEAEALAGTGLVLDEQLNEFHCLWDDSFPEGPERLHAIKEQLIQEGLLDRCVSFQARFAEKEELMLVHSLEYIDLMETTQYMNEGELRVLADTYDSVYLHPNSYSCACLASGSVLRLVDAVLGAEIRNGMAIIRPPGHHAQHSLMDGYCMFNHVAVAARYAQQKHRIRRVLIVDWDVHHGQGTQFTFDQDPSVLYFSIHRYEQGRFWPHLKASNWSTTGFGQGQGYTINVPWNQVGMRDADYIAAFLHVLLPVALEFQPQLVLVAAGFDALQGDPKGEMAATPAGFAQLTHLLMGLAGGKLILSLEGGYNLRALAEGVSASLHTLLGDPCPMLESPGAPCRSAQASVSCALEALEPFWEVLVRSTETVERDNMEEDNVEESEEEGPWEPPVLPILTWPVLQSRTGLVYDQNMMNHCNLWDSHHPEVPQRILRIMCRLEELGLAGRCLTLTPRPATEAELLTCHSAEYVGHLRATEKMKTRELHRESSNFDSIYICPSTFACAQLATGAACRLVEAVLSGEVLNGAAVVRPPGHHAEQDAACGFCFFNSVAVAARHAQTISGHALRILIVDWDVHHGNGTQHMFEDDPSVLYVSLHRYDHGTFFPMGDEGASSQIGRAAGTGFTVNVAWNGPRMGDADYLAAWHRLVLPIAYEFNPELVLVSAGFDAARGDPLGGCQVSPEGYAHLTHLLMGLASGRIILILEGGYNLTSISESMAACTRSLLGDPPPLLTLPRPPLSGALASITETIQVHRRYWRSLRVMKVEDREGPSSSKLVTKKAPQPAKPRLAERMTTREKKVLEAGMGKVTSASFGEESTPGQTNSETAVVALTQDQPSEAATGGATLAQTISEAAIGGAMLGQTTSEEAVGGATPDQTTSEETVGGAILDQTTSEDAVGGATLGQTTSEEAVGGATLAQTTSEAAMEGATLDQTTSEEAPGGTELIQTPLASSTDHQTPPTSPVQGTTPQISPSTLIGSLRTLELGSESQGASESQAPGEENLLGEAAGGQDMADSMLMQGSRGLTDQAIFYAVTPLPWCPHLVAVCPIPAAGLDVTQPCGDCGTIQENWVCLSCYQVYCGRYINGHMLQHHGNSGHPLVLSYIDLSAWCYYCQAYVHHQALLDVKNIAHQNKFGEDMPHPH

In order of falling inhibition:
1. O=c1c2ccccc2nc2n1CCCCC2  111%
2. O=C(Nc1cc2cc[nH]c2cn1)c1ccccc1  105%
3. CCN(CC)C(=O)Nc1ccc(OCC(O)CNC(C)(C)C)c(C(C)=O)c1 (configuration not stated)  103%
4. C#C[C@]1(OC(C)=O)CC[C@H]2[C@@H]3CCC4=C/C(=N/O)CC[C@@H]4[C@H]3CC[C@@]21CC  102%
5. CCN(CC)c1ccc(C(=C2C=CC(=[N+](CC)CC)C=C2)c2ccccc2)cc1  101%
6. O=C(N/N=C/c1ccccc1O)c1ccccc1O  98.6%
7. O=C(Nc1ccc2[nH]ccc2c1)c1ccccc1  89.7%
8. OCCN1CCN(CC/C=C2/c3ccccc3Sc3ccc(Cl)cc32)CC1  89.6%
9. O=C(Nc1ccc(O)cc1)c1ccccc1O  85.3%
10. O=c1c2ccccc2nc2n1CCc1c-2[nH]c2ccccc12  84.3%
11. O=C(Nc1ccc(C(=O)O)c(O)c1)c1ccccc1  68.6%
12. O=C(N/N=C/c1ccc(O)c(O)c1)c1cc2ccccc2cc1O  59.7%
13. C/C(O)=C(\C#N)C(=O)Nc1ccc(C(F)(F)F)cc1  58%
14. COC(=O)Nc1ccc2[nH]cc(CCNC(C)=O)c2c1  44.5%
15. CC[N+](CC)(CC)CCC(O)(c1ccccc1)C1CCCCC1 (configuration not stated)  43.5%
16. C#CC1(O)CC[C@H]2[C@@H]3CCC4=CC(=O)CC[C@@H]4[C@H]3CC[C@@]21CC (some centres not stated)  41%
17. C=C[C@@](C)(/C=C/c1ccc(O)cc1)CCC=C(C)C  38.3%
18. CCCCC1(COC(=O)CCC(=O)O)C(=O)N(c2ccccc2)N(c2ccccc2)C1=O  37.6%
19. CN1c2ccccc2C(=O)N2CCc3c([nH]c4ccccc34)C21 (configuration not stated)  36.3%
20. CN(C)CC/C=C1\c2ccccc2CSc2ccccc21  33.1%
21. CCCCc1nn(-c2ccccc2C(F)(F)F)c(=O)n1Cc1ccc(-c2ccccc2S(=O)(=O)NC(=O)c2sccc2C)cc1  30.6%
22. CN1CCN(CC/C=C2/c3ccccc3Sc3ccc(S(=O)(=O)N(C)C)cc32)CC1  30.4%
23. Cc1cc(O)c(C(=O)N[C@@H](C(=O)N[C@@H]2C(=O)N3C(C(=O)O)=C(CSc4nnnn4C)CS[C@H]23)c2ccc(O)cc2)cn1  29%
24. O=C(O)[C@@H](S)[C@@H](S)C(=O)O  28.7%
25. CONC(=N)c1ccc(-c2ccc(-c3ccc(C(=N)NOC)cc3)o2)cc1  28.6%
26. O=C(Nc1ccc(Cl)nc1)c1ccc(Cl)cc1  27.1%
27. COC(=O)c1ccccc1O  25.3%
28. CNC(=O)c1ccc2c(c1)NC(=O)/C2=C(\Nc1cccc(CN(C)C)c1)c1ccccc1  23.6%
29. O=S(=O)(N[C@H]1CC[C@@](c2cc(F)ccc2F)(S(=O)(=O)c2ccc(Cl)cc2)CC1)C(F)(F)F  19.5%
30. O=C(O)CNC(=O)c1ccccc1  17.6%
31. Cc1cc(Cn2cnc3c2C[C@@H](C(=O)O)N(C(=O)C(c2ccccc2)c2ccccc2)C3)ccc1N(C)C  17.5%
32. CC1(C)CCC(C)(C)c2cc(NC(=O)c3ccc(C(=O)O)cc3)ccc21  17.1%
33. CC(C)OC(=O)c1cc2c(OCC(O)CNC(C)(C)C)cccc2[nH]1 (configuration not stated)  17%
34. O=C1CNC(=O)CN1  16.6%
35. Nc1cc(Cl)c(N=C2NCCN2)c(Cl)c1  15.3%
36. CCc1nc(-c2cccc(C)c2)c(-c2ccnc(NC(=O)c3ccccc3)c2)s1  15.3%
37. CC(C)N1CCN(c2ccc(C(=O)c3c(-c4ccc(O)cc4)sc4cc(O)ccc34)cc2)CC1  15%
38. CNc1nc(NCc2ccc(NS(C)(=O)=O)cc2Cl)cc(-c2ccccn2)n1  13.6%
39. Cc1cc(N2CCCCC2)nc2ccccc12  12.2%
40. Cc1c(-c2ccccc2)oc2c(C(=O)OCCN3CCCCC3)cccc2c1=O  11.8%
41. COc1ccc(C(=O)NCc2cccnc2)cc1C(=O)NCc1cccnc1  11.5%
42. NC(=O)c1ccc2[nH]ccc2c1  11.2%
43. CCCn1c(=O)[nH]c(=O)c2nc[nH]c21  9.19%
44. Nc1ccc(S(=O)(=O)O)cc1  9.02%
45. CC(O)(C(=O)Nc1ccc(S(=O)(=O)c2ccccc2)cc1)C(F)(F)F (configuration not stated)  8.38%
46. CCc1cc(-c2[nH]nc(C)c2-c2ccc3c(c2)OCCO3)c(O)cc1O  8.29%
47. O=C(O)CCC/C=C\CC1C(O)CC(O)C1/C=C/C(O)COc1cccc(Cl)c1 (racemic)  7.35%
48. N[C@@]1(C(=O)O)CC[C@H]2[C@H](C(=O)O)[C@H]21  5.51%
49. CCC(=O)OCC(=O)C1(OC(=O)CC)C(C)CC2C3CCC4=CC(=O)C=CC4(C)C3(Cl)C(O)CC21C (configuration not stated)  5.48%
50. CCCOc1ccc(Br)cc1-c1cc(-c2ccc(Cl)cc2)[nH]c1-c1ccncc1  4.47%
51. CC1(C)Oc2ccc(C#N)cc2[C@@H](OC2=CC(=O)CC2)[C@@H]1O  3.84%
52. NC(=O)N/N=C/c1ccc(Oc2ccc(F)cc2)cc1  2.96%
53. Cc1cccc(C)c1NC(=O)c1ccccc1C(=O)O  2.75%
54. CN1[C@@H]2CC[C@H]1C[C@@H](OC(=O)c1c[nH]c3ccccc13)C2.CN1[C@@H]2CC[C@H]1C[C@H](OC(=O)c1c[nH]c3ccccc13)C2  2.5%
55. C[C@]12C=CC(=O)C=C1CC[C@@H]1[C@@H]2[C@@H](O)C[C@@]2(C)[C@H]1CC[C@]2(O)C(=O)CO  1.72%
56. CC1=C(/C=C/C(C)=C/C=C/C(C)CC=O)C(C)(C)CCC1 (configuration not stated)  0.68%
57. CN1C(=O)C(F)=C[C@]2(C)[C@H]3CC[C@]4(C)[C@@H](C(=O)NCc5nc6cccnc6[nH]5)CC[C@H]4[C@@H]3CC[C@@H]12  -0.34%
58. CCOc1ccccc1OCC1CNCCO1 (configuration not stated)  -0.93%
59. CC(=O)Nc1ccc(NC(=S)NC(=O)c2ccc(C(C)(C)C)cc2)cc1  -1.57%
60. Cc1ccc(F)cc1C(=O)Nc1ccc(C(=O)N2Cc3cccn3Cc3ccccc32)c(Cl)c1  -1.78%
61. CN1CCN2c3c(cccc31)[C@@H]1CN(CCCC(=O)c3ccc(F)cc3)CC[C@@H]12  -3.09%
62. c1ccc(-c2n[nH]cc2-c2ccnc3ccccc23)nc1  -5.98%
63. CCCC(=O)Nc1ccc(OCC(O)CNC(C)C)c(C(C)=O)c1 (configuration not stated)  -5.99%
64. c1ccc(Oc2nc3ncnc-3c(NC3CCCCC3)[nH]2)cc1  -6.25%
65. NC(C(=O)O)c1ccc(C(=O)O)c(O)c1 (racemic)  -7.25%
66. C#C[C@]1(O)CC[C@H]2[C@@H]3CCC4=CC(=O)CC[C@@H]4[C@H]3CC[C@@]21CC  -8.51%
67. CC1CS(=O)(=O)CCN1/N=C/c1ccc([N+](=O)[O-])o1 (configuration not stated)  -9.63%
